Screening results: PubChem BioAssay, National Center for Advancing Translational Sciences (NCATS)
Shown are actives, neighbours in structure and some others; about 21% of the full set was active somewhere.
Pf growth 48h = P. falciparum growth inhibition at 48 hours (one generation); P. falciparum luciferase growth in erythrocytes, 48 h; Potency, µM (doses to about 28.7 µM), inactives show top-dose activity change, negative = inhibition, actives largely listed as inhibitors; hit rate 5.9% among 310,000; further: potency means the concentration at half of the fitted maximal effect; on the % scale 0 is the no-effect control and ±100 the full control effect
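Read-out is firefly luciferase luminescence from an integrated reporter in P. falciparum, so falling signal marks reduced parasite growth. Infected erythrocytes were at 2% hematocrit and 0.1% parasitemia (final) in Albumax-supplemented RPMI 1640.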
NS1 function inh = blocks influenza NS1 protein function; AID 2326; Potency, µM (doses to about 46.1 µM), for inactives: at the highest dose activity, positive = more growth; hit rate 0.4% among 270,000; calls by dose curve; further: potency means the concentration at half of the fitted maximal effect; actives are rising curves; nearly all actives have a fitted effect of over 50% in size
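Recovery from NS1-induced slow growth read by OD600 in budding yeast switched to galactose assay medium (pH 6.0, -URA) at 1:100 dilution. Compound 23 nl per well; the matching strain lacking NS1 serves as control.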
Shiga toxin inh = inhibitors of Shiga toxin in Vero cells. Vero cells, Shiga toxin protein synthesis inhibition reporter. inhibition, % at 38.7 µM. AID 2315. hit rate 9.2% among 290,000; in the data active means inhibition mostly above about 28%, no sharp cut-off; inactive means mostly below about 43%; further: 0% is about no effect
CHX counter = counter-screen hit for Shiga toxin inhibitors, cycloheximide. cell reporter, cycloheximide protein synthesis inhibition counterscreen. hit rate 12% among 300,000. max response, %; in the data active means max response mostly above about 13%, no sharp cut-off; inactive means mostly below about 14%; further: read at 38.3 µM for the half of the compounds with a filed dose; 0% is about no effect
Pf growth 96h = inhibits malaria parasite growth, 96 h. hit rate 6.9% among 320,000. P. falciparum luciferase reporter growth, 96 h. Potency, µM (titrated, usually from 28.7 µM), without a hit: top-dose activity change, negative = inhibition, hits mostly inhibitors. AID 504834; further: potency means the concentration at half of the fitted maximal effect; on the % scale 0 is the no-effect control and ±100 the full control effect
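Cell-based qHTS: luciferase-tagged P. falciparum in erythrocytes (2% hematocrit, 0.05% parasitemia final) incubated with compounds for 96 hours, 37 C, 5% CO2; luciferase detection reagent then added and luminescence measured.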
Active calls of the source: *; ? = inconclusive; nt = no result given; [ ] = remark or other dose. Unless noted, the call rests on the fitted dose curve; in most records, active means well fitted inhibition curve with a large enough effect; inconclusive means small, poorly fitted or top-dose-only effect, or another doubt; inactive means no such curve, though single readings can be large or run the other way.

SMILES	Pf growth 48h	NS1 function inh	Shiga toxin inh	CHX counter	Pf growth 96h
O=C(Nc1cccs1)Nc1ccccc1Cl	nt	-95%	78*	75*	?
CC(NC(=O)c1cccc(N2CCCC2=O)c1)c1ccc2c(c1)OCCO2 (stereo unspecified)	?	-3%	-2	-2	12µM*
C=CCn1c(COc2ccc(F)cc2)nnc1SCC(=O)NC1CCS(=O)(=O)C1 (stereo unspecified)	-19%	nt	nt	nt	14%
CC(=O)OC[C@H]1O[C@@H](O/N=C/C[C@@H]2C=C[C@H](OC(C)=O)[C@@H](COC(C)=O)O2)[C@H](OC(C)=O)[C@@H](OC(C)=O)[C@@H]1OC(C)=O	32%	-32%	6	7	?
NC(=O)c1ccnc2c(O)cccc12	?	nt	nt	nt	12µM*
CCOC(=O)c1c(NC(=O)COC(=O)c2nc(Cl)ccc2Cl)sc(C(=O)NC)c1C	-6%	nt	nt	nt	27%
Cn1c(-c2ccc(F)cc2)cnc1NCc1ccccc1F	?	8%	19	17*	-28%
OCc1ccccc1OCCOc1ccc(Cl)c2cccnc12	37%	nt	58	27*	15%
COc1ccc(C(=O)O/N=C(\N)c2ccc(Cl)cc2)cc1	-26%	-52%	88*	37*	?
Cc1ccc(N2C(=O)N(CC(=O)Nc3ccc(C)c(C)c3[N+](=O)[O-])C(=O)C2C)cc1 (stereo unspecified)	-1%	nt	-5	1	11%
Cc1ccc(NC(=O)COC(=O)C2CCC2)cc1S(=O)(=O)N1CCCCC1	8%	nt	nt	nt	?
CCNC(=S)Nc1ccc(OCc2nc3ccccc3s2)cc1	94%	7%	nt	33*	56%
Cc1cc(NC(=O)CCSc2ccccc2)no1	29%	4%	36*	24*	33%
O=C(NC(=S)Nc1ccccc1)c1ccc(Br)o1	89%	3%	79*	36*	119%
CC(Sc1ccccc1)C(=O)NN=C1CCCCCCC1 (stereo unspecified)	3%	nt	20	7	10%
Cc1ccc2cc(C)c3nnc(SCC(=O)N4CCCc5ccccc54)n3c2c1C	9.3µM*	11%	-6	2	5.2µM*
CC1(C)Cc2c(cnn2-c2ccc(F)cc2)C(NC(=O)CN2CCCCC2=O)C1 (stereo unspecified)	-5%	10%	-19	-8	?
CC(=O)c1cc(C(=O)N2CCc3c([nH]c4ccccc34)C2C2CCCCC2)[nH]n1 (stereo unspecified)	?	11%	34	8	?
O=C(CCl)NCCCN(C(=O)C(Cl)Cl)c1ccc([N+](=O)[O-])cc1	6.6µM*	4%	13	-1	7.4µM*
CCSc1nc2c(c(=O)n1CC)SC(C)C2 (stereo unspecified)	-21%	-16%	-12	-2	38%
CCCCc1ccc(-c2nc(N)n[nH]2)cc1	112%	-141%	78*	44*	5%
CCCN(CCC)CCCNC(=O)C1c2cc(OC)c(OC)cc2C(=O)N(C)C1c1cccs1 (stereo unspecified)	nt	5%	-13	7	28%
Cc1ccc(S(=O)(=O)N2CCC(=O)N(C(COC(=O)Nc3ccccc3)Cc3ccccc3)CC2)cc1 (stereo unspecified)	?	19%	21	11	15µM*
Cc1cc2ccccn2c1C(=O)c1ccncc1	2%	-9%	-7	-2	?
CCOC(=O)c1cc(S(=O)(=O)N2CCN(C(=O)OCC)CC2)cn1C	2%	-8%	16	-3	?
SMILES	Pf growth 48h	NS1 function inh	Shiga toxin inh	CHX counter	Pf growth 96h
CCN(CC1COc2ccccc2O1)C(=S)NC1CC2CCC1C2 (stereo unspecified)	-32%[5.75 µM]	-4%	3	1	?
Cc1ccc(-c2[nH]ncc2/C=N/n2c(C)nc3ccccc3c2=O)cc1	48%	-2%	16	5	121%
Cc1ccc(NC(=O)CSc2nccn2Cc2ccco2)cc1	105%	-15%	90*	78*	151%
OC(COc1ccccc1)CN1CCN(C(c2ccccc2)c2ccccc2)CC1 (stereo unspecified)	?	-12%	-6	-1	19%
Cc1ccc(C(=O)SC2=NCCS2)cc1	11%	-18%	-3	-4	9.3µM*
Clc1ccccc1CN1CCN(c2ccccc2)CC1	nt	-3%	-1	-2	17%
CC(C)c1csc(CN2CCC(N3CCC(C(=O)NCC4CCCO4)CC3)CC2)n1 (stereo unspecified)	-16%	0%	8	1	?
COc1cccc(NC(=O)c2cccs2)c1	77%	-99%	135*	54*	?
CCc1ccc(OCc2cccc(C(=O)N/N=C\c3cnn(C)c3C)c2)cc1	22%	11%	53*	15	7%
COc1cc2ncnc(NCc3ccc4c(c3)OCO4)c2cc1OC	12µM*	-1%	-5	-1	?
Cc1nn2c(-c3ccccc3)ccnc2c1-c1ccccc1	nt	-8%	94*	49*	-11%
CCc1cc2c(C)cc(=O)oc2cc1Oc1ncccc1[N+](=O)[O-]	?	nt	-3	-3	182%
CC(C)OC(=O)c1cc(-c2ccc(C=O)o2)ccc1Cl	31%	-18%	21	11*	15µM*
Cc1ccc(Cl)cc1N=C(N)N=C(N)N	?	2%	-10	-3	?
Cc1cccc(N2CCN(S(=O)(=O)c3c(C)[nH]c(C)c3C(=O)N3CCCC3)CC2)c1C	?	-4%	-4	2	-5%
CC(C)N=C(NS(=O)(=O)c1cccs1)c1ccccc1	-8%	-4%	-5	6	13µM*
C=CCn1c(C)cc(C(=O)COC(=O)COc2ccccc2C#N)c1C	0%	-58%	15	14	36%
CCN(CC)c1ccc(C=C(c2nnnn2-c2ccc(C)cc2)c2nnnn2-c2ccc(C)cc2)cc1	1.7µM*	23%	-10	-4	?
Cc1ccc(C)c(N2CCN(CC(=O)Nc3ccc([N+](=O)[O-])cc3C(=O)Nc3ccccc3F)CC2)c1	?	2%	-14	-6	2.3µM*
CCOc1ccc(/C=C2\SC(=S)N(N3C(=O)C4CC4C3=O)C2=O)cc1 (stereo unspecified)	4.1µM*	0%	18	8	-7%
C=C(C)COc1ccc2c(C)c(CCC(=O)N3C[C@H]4C[C@@H](C3)c3cccc(=O)n3C4)c(=O)oc2c1	?	-15%	-5	-1	2.6µM*
CCc1ccc(NC(=O)NC2CCCCCCC2)cc1	109%	-5%	119*	53*	?
CCCCSc1nc(CCC)cc(=O)[nH]1	22%	-12%	-16	10	-9%
COc1cc2oc(=O)ccc2cc1O	nt	nt	-4	-6	nt
CCc1ccc(C(=O)NCc2ccc(Cl)cc2)cc1	27%	13%	37	15*	21%
O=C(Nc1ccc(F)cc1)c1ccc2ncsc2c1	102%	-4%	91*	59*	153%
CCn1c(Cc2ccccc2)nnc1SCC(=O)NC1CCCC1	10%	nt	-8	-7	?
COC(=O)c1ccc(/C=C(\C#N)c2nc3ccccc3s2)cc1	35%	-10%	37	12	18%
